Results reported in article PMC11024108.

Key:
Assay in all cases: cross-link between two proteins; cross-linking mass spectrometry
[1] = molecular target: Small ribosomal subunit protein eS4, X isoform (UniProt P62701)
[2] = molecular target: Small ribosomal subunit protein uS19 (UniProt P62841)
[3] = molecular target: Small ribosomal subunit protein uS4 (UniProt Q6ZWN5)
Syntaxin-1B = Syntaxin-1B (UniProt P61264)
Tubulin alpha-1C chain = Tubulin alpha-1C chain (UniProt Q9BQE3)
Tubulin beta-2A chain = Tubulin beta-2A chain (UniProt Q7TMM9)
[4] = molecular target: Ubiquitin-like FUBI-ribosomal protein eS30 fusion protein (UniProt P62861)
[5] = molecular target: Ubiquitin-ribosomal protein eS31 fusion protein (UniProt P62979)
[6] = molecular target: cAMP-dependent protein kinase catalytic subunit beta (UniProt P68181)
[7] = molecular target: cAMP-dependent protein kinase type II-beta regulatory subunit (UniProt P31324)
cAMP-dependent protein kinase type II-beta regulatory subunit, sequence (P31324 whole entry): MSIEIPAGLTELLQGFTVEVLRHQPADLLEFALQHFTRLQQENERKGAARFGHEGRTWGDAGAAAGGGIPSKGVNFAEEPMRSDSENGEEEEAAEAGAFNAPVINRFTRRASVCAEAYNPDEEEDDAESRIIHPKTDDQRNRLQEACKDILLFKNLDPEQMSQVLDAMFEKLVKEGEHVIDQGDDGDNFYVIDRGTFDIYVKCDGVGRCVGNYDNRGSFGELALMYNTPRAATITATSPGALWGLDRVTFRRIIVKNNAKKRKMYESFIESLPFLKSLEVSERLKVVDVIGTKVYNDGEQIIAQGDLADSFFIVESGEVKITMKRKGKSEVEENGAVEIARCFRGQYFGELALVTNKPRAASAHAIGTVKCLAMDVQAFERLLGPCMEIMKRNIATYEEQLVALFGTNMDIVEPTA

Syntaxin-1B, sequence (P61264 whole entry): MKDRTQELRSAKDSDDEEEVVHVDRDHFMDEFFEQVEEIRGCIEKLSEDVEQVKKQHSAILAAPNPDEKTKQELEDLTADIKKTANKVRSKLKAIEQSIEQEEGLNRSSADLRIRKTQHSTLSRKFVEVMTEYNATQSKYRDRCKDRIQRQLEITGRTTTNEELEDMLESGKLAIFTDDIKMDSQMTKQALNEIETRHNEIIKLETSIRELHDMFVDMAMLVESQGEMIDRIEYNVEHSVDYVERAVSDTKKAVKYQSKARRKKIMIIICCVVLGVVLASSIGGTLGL
cAMP-dependent protein kinase type II-alpha regulatory subunit, P12367, sequence (P12367 whole entry): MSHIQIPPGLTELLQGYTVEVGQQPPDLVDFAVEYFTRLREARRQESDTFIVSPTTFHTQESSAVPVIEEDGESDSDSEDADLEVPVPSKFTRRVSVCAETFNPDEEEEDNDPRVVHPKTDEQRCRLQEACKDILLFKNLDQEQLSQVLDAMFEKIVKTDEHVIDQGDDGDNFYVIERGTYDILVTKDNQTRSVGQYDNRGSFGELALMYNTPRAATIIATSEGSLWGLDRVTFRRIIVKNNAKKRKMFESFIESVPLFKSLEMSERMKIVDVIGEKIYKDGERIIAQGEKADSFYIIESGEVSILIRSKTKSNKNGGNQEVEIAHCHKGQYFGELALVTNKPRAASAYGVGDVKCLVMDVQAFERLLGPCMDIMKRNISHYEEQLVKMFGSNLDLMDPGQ
Tubulin beta-2A chain, sequence (Q7TMM9 whole entry, the tested form may be a part): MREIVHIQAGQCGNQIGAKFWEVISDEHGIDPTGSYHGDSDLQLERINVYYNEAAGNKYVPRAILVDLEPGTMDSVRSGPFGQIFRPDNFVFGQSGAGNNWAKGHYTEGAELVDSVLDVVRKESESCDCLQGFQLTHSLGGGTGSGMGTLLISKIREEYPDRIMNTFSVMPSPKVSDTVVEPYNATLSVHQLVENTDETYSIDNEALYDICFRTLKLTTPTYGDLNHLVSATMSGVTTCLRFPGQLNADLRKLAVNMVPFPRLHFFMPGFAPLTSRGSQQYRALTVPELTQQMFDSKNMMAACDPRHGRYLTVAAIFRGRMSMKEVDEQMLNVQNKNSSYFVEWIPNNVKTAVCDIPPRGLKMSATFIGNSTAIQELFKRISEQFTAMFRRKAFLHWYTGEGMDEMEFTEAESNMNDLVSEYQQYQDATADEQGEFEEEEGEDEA
Tubulin alpha-1A chain, P68369, sequence (P68369 whole entry): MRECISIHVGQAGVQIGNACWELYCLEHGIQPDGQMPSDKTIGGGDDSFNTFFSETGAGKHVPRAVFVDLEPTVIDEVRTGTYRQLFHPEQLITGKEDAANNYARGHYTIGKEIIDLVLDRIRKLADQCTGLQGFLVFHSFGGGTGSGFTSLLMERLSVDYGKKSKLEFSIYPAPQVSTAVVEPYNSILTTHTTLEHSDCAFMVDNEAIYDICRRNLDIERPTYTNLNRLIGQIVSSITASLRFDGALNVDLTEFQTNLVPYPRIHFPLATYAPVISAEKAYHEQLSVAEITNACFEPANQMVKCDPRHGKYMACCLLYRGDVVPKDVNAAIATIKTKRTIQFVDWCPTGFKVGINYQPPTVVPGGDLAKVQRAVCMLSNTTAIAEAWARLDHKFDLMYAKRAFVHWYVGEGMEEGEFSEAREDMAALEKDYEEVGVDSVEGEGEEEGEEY
Syntaxin-1A, O35526, sequence (O35526 whole entry): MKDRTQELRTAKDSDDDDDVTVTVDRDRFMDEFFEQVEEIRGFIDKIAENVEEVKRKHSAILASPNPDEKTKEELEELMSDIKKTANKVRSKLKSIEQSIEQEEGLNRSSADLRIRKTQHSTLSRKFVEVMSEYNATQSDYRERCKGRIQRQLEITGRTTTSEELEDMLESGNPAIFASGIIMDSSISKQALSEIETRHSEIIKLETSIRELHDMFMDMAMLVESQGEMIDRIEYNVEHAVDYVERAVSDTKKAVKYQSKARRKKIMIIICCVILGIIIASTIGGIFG

Small ribosomal subunit protein uS4, P46781
listed as a hit [1]: yes

Small ribosomal subunit protein uS13, P62269
listed as a hit [2]: yes

Small ribosomal subunit protein uS5, P25444
listed as a hit [3]: yes

Small ribosomal subunit protein eS4, P62702
listed as a hit [3]: yes

Syntaxin-1A, O35526
listed as a hit (Syntaxin-1B): yes

L-lactate dehydrogenase A chain, P00338
listed as a hit (Tubulin alpha-1C chain): yes

Tubulin alpha-1A chain, P68369
listed as a hit (Tubulin beta-2A chain): yes

Small ribosomal subunit protein uS3, P23396
listed as a hit [4]: yes

Small ribosomal subunit protein uS15, P62277
listed as a hit [5]: yes

Small ribosomal subunit protein eS7, P62081
listed as a hit [5]: yes

cAMP-dependent protein kinase catalytic subunit alpha, P05132
listed as a hit [6]: yes

cAMP-dependent protein kinase type II-alpha regulatory subunit, P12367
listed as a hit [7]: yes
